According to PubChem BioAssay (NCATS):
Inconclusive results are not listed. Activity calls are given as the source filed them. Unless noted, calls follow the shape of the dose curve; as a rule, active = well fitted curve in either direction with a large enough effect (not every such curve was filed as active); inconclusive = small, poorly fitted or top-dose-only effect, or another doubt; inactive = flat fitted curve, though single readings scatter.

What was measured:
[1] = AP1 Signaling Pathway (AID 357); details: ME-180 AP-1-bla reporter, EGF-induced, beta-lactamase ratio, 5 h; at 17.2 µM (top of the series) unless noted;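 also: ME-180 reporter cells stimulated with EGF at its EC50 level; % is scaled to controls: 0 for no effect and ±100 for the full control effect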
Method in brief: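 A ratiometric CCF4 readout (405 nm excitation; 460 and 530 nm emission) quantified AP-1-driven beta-lactamase in ME-180 cells after 5 h with compound and EC50 EGF; AC50 values were derived for activators and inhibitors.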

[2] = NFAT Signaling Pathway (AID 444); details: Jurkat NFAT-bla M1, carbachol, beta-lactamase ratio, 5 h; at 17.2 µM (top of the series) unless noted;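 also: carbachol stimulus at about its EC50 of 1 µM final; % is scaled to controls: 0 for no effect and ±100 for the full control effect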
Method in brief: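 Jurkat cells with NFAT-driven β-lactamase reporter and co-expressed M1 receptor, stimulated with carbachol (final 1 uM, ~EC50), compound titration, 5 h at 37 °C. CCF4 loaded 1 h at RT; 460/530 nm ratio gave %activity and AC50.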

[3] = Stat Signaling Pathway (AID 446);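 also: ME-180 cervical cancer cells given 40 pM IL-6 alongside compound; SIE-controlled beta-lactamase reporter measured as 460/530 nm FRET emission ratio; % is scaled to controls: 0 for no effect and ±100 for the full control effect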
Method in brief: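 Reporter line: ME-180 cervical carcinoma, SIE-beta-lactamase. Treatment: compound with 40 pM IL-6, 5 hrs, 37 C, in low-serum OPTI-MEM with 10 mM HEPES pH 7.3. Detection: 460/530 nm fluorescence.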

[4] = target: Glucocorticoid receptor (Homo sapiens) (UniProt P04150); assay: GR-GFP Redistribution (AID 450;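 active = compounds whose dose series gives a full or clear partial fitted curve of increased nuclear translocation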; also: potency is read from the fitted curve at half-maximal effect); details: U2OS GR-GFP nuclear translocation, laser cytometry, 2 h
[5] = target: Glucocorticoid receptor (Homo sapiens) (UniProt P04150); assay: GR-EFC Redistribution (AID 451; calls by dose curve; also: potency is read from the fitted curve at half-maximal effect); details: CHO-K1 GR-EFC translocation, beta-gal luminescence, 2 h
Method in brief: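 CHO-K1 cells expressing nuclear EA and GR-ED fragments of b-gal; compounds titrated up to 46 uM final, 2 h at 37 C. GR nuclear translocation read as complemented b-gal luminescence after 1 h RT detection.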

[6] = target: Mitogen-activated protein kinase 10 (Mus musculus) (UniProt Q61831); assay: JNK3 AlphaScreen Assay (AID 530);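 also: kinase came from lysate of stimulated human HepG2 cells; signal reports phosphorylation of biotinylated GST-cJun 1-79 at Ser73 with 10 µM ATP; % is scaled to controls: 0 for no effect and ±100 for the full control effect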
Method in brief: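 Pre-activated (IL-1β/TNFα) JNK3 in HepG2 lysates phosphorylates biotin-GST-cJun(1-79), 10 uM ATP; anti-phospho-cJun(Ser73) AlphaScreen read at room temperature, pH 7.6 Tris buffer. Compounds pre-incubated 15 min as titrations.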

[7] = target: 3',5'-cyclic-AMP phosphodiesterase 4B (Homo sapiens) (UniProt Q07343); assay: qHTS Assay for Inhibitors of PDE-IV (AID 607; active = well fitted activation curve with a large enough effect in the main read-out, with a control signal flat, not every such curve was filed as active; also: % of control where 0% means no effect)
Method in brief: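 Cell-based read-out of cAMP via a modified cyclic nucleotide-gated channel and membrane potential dye (535/590 nm) in HEK293 cells expressing PDE4 endogenously. Compounds tested up to 22.9 uM final; 100 uM RO 20-1724 reference.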

[8] = target: Guanine nucleotide-binding protein G(i) subunit alpha-1 (Homo sapiens) (UniProt P63096); assay: qHTS Assay for Inhibitors of RGS12 GoLoco Motif Activity (Green Fluorophore) (AID 879; active = well fitted curve in the direction sought with a large enough effect; an effect the other way counts as inactive or inconclusive;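 also: 0% = labeled peptide with Gαi1 and full inhibition = labeled peptide alone without protein; negative values mean loss of peptide binding seen as reduced polarization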)
Method in brief: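 Fluorescence polarization assay: 50 nM Gαi1 with 10 nM FITC-labeled RGS12 GoLoco peptide in 10 mM Tris pH 7.5, 150 mM NaCl, 0.1 mM GDP, 0.05% NP40, 10 min at room temperature with compound.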

[9] = target: Muscarinic acetylcholine receptor M1 (Rattus norvegicus) (UniProt P08482); assay: qHTS Assay for Antagonists of Acetylcholine Muscarinic M1 Receptor: Measurement of IP-One Response (AID 944; active = well fitted curve in the direction sought with a large enough effect; an effect the other way counts as inactive or inconclusive; also: nearly all actives have a fitted effect of over 75% in size)
Method in brief: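 CHO cells stably expressing rat M1, pretreated 10 min with compound, then stimulated 30 min with carbachol at EC80 (200 nM) in LiCl-containing buffer pH 7.4; IP1 accumulation read by HTRF competition (665/620 nm).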

[10] = target: Pyruvate kinase (Leishmania mexicana) (UniProt Q27686); assay: qHTS Validation Assay for Inhibitors of Leishmania Mexicana Pyruvate Kinase (AID 945; active = well fitted curve in the direction sought with a large enough effect; an effect the other way counts as inactive or inconclusive;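 also: 0% = DMSO only neutral control wells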)
Method in brief: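 Substrate mix (0.5 mM PEP, 0.1 mM ADP, 7 mM MgCl2, 50 mM KCl, pH 7.2 imidazole) received compound by pin tool, then 0.2 nM LmPYK E451W. After 1 h at room temperature, PKLight was added and luminescence measured.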

[11] = target: Pyruvate kinase PKM (Homo sapiens) (UniProt P14618); assay: qHTS Assay for Activators of Human Muscle Pyruvate Kinase (AID 954; active = well fitted curve in the direction sought with a large enough effect, not every such curve was filed as active;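 also: 0% = uninhibited enzyme and -100% = no enzyme or full thiadiazolimine inhibition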)
Method in brief: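 Human PKM2 activity is measured as ATP generation, detected by luciferase-coupled luminescence. The enzyme (0.1 nM) acts on 0.5 mM PEP and 0.1 mM ADP for 1 h at ambient temperature; data are normalized to uninhibited and full-inhibition wells.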

[12] = target: Alpha-galactosidase (Coffea arabica) (UniProt Q42656); assay: Counterscreen for Glucocerebrosidase Inhibitors: qHTS Assay for Coffee Bean alpha-Galactosidase at pH 4.5 (AID 957; active = well fitted curve in the direction sought with a large enough effect; an effect the other way counts as inactive or inconclusive;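 also: plate controls were enzyme alone for no effect and no enzyme for full effect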)
Method in brief: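 Coffee bean enzyme (2 nM) with 80 uM 4-methylumbelliferyl alpha-D-galactopyranoside in 50 mM citric acid, 0.005% Tween-20, pH 4.5, 20 min at room temperature; compounds 0.7 nM–77 uM. Stopped at pH 10, fluorescence 365/440 nm; AC50 from Hill fits.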

[13] = target: Alpha-galactosidase A (Homo sapiens) (UniProt P06280); assay: Counterscreen for Glucocerebrosidase Inhibitors: qHTS Assay for Human alpha-Galactosidase at pH 4.5 (AID 992; active = well fitted curve in the direction sought with a large enough effect; an effect the other way counts as inactive or inconclusive; also: 0% is about no effect)
Method in brief: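 Quantitative HTS: compounds tested from 0.7 nM up to 77 uM against 2 nM enzyme with 80 uM 4-MU alpha-D-galactopyranoside. The 20 min room-temperature reaction is stopped with 1M NaOH/1M glycine, pH 10.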

[14] = target: alpha-glucosidase (Oryza sativa, rice) (UniProt Q653V4); assay: Counterscreen for Glucocerebrosidase Inhibitors: qHTS Assay for Rice alpha-Glucosidase at pH 5.0 (AID 997; active = well fitted curve in the direction sought with a large enough effect; an effect the other way counts as inactive or inconclusive;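 also: 0% = full activity with enzyme and -100% = basal without enzyme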)
Method in brief: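 Rice alpha-glucosidase (4 nM final) with 400 uM 4-methylumbelliferyl-alpha-D-glucopyranoside in citrate buffer pH 5.0, 20 min at room temperature, stopped at pH 10; fluorescence 365/440 nm, compounds 0.7 nM–77 uM, AC50 from Hill fits.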

[15] = target: Alpha-galactosidase (Coffea arabica) (UniProt Q42656); assay: Counterscreen for Glucocerebrosidase Inhibitors: qHTS Assay for Coffee Bean alpha-Galactosidase at pH 5.9 (AID 998; active = well fitted curve in the direction sought with a large enough effect; an effect the other way counts as inactive or inconclusive;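 also: plate controls were uninhibited enzyme for no effect and no-enzyme basal signal for full effect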)
Method in brief: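 Green coffee bean enzyme (2 nM) with 4-methylumbelliferyl alpha-D-galactopyranoside (80 uM) in 50 mM citric acid, 0.005% Tween-20, pH 5.9, 20 min at room temperature; compounds 0.7 nM–77 uM. Stopped at pH 10, fluorescence Ex365/Em440; Hill-fit AC50.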

[16] = qHTS Assay for Identification of Small Molecule Agonists for Hypoxia Response Element Signaling Pathway (AID 914; active = well fitted activation curve with a large enough effect in the signal ratio, with a control signal flat, not every such curve was filed as active; the % refers to the signal ratio; also: % of control where 0% means no effect); details: ME-180 HRE-bla reporter, beta-lactamase ratio, CoCl2, 17 h; activation: active compounds read high
Method in brief: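 Read-out: CCF4 FRET ratio of 460nm to 530nm emission (excitation 405nm) after 2.5 hours at room temperature, taken from HRE-bla ME-180 cells that had been exposed to compound and EC50 CoCl2 for 17 hours.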

[17] = qHTS Assay for Identification of Small Molecule Antagonists for NFkB Signaling Pathway (AID 895; active = well fitted inhibition curve with a large enough effect in the signal ratio, with a control signal flat, not every such curve was filed as active; the % refers to the signal ratio; also: % is scaled to controls: 0 for no effect and ±100 for the full control effect)
Method in brief: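 ME-180 NFkB-bla cells (beta-lactamase under NFkB response element), plated overnight, treated with compound then 10 pM TNF alpha (about EC50) for 5 hrs at 37 C. LiveBLAzer FRET read at 460/530 nm emission, 405 nm excitation.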

Chain of Alpha-galactosidase A (Homo sapiens) (P06280 whole entry, looked up): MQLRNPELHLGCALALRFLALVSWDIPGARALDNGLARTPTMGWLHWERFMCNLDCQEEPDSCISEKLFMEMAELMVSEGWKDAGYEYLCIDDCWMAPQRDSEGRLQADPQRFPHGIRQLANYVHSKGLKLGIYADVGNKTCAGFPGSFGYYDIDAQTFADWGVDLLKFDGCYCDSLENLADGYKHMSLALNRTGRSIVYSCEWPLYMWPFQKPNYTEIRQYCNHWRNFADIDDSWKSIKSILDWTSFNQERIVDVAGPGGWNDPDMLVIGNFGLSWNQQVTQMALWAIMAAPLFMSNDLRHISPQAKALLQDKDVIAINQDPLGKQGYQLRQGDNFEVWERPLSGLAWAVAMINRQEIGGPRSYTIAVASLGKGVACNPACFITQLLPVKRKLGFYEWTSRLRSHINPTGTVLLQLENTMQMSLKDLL
Chain of Pyruvate kinase (Leishmania mexicana) (Q27686 2-499 E452W): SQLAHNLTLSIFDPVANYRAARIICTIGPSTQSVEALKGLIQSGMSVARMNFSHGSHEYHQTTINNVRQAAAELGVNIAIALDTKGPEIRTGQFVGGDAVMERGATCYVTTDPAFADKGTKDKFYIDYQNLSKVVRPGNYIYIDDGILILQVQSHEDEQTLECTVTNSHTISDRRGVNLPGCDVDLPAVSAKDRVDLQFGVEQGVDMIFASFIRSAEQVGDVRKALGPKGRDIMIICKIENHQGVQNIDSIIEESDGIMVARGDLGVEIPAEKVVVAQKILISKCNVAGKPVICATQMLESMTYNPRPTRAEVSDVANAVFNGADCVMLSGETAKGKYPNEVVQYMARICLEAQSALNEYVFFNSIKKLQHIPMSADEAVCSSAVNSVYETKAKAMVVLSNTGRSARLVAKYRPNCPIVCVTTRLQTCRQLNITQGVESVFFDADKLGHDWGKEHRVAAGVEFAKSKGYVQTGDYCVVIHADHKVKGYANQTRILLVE
Chain of Pyruvate kinase PKM (Homo sapiens) (P14618 whole entry, looked up): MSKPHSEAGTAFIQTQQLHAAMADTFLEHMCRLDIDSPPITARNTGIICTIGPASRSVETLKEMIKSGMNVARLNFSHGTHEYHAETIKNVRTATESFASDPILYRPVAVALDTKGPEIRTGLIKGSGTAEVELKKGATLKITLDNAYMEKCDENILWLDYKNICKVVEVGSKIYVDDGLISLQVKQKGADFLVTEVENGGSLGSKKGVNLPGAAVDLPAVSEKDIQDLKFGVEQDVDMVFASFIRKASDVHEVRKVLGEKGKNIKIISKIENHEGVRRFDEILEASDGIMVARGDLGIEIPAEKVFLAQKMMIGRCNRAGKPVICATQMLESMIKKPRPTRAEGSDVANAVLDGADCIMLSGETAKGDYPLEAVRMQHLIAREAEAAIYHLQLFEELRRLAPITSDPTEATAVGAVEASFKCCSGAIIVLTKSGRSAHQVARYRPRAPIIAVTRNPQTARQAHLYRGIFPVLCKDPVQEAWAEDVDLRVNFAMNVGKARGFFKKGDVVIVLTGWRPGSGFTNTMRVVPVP
Chain of Alpha-galactosidase (Coffea arabica) (Q42656 whole entry, looked up): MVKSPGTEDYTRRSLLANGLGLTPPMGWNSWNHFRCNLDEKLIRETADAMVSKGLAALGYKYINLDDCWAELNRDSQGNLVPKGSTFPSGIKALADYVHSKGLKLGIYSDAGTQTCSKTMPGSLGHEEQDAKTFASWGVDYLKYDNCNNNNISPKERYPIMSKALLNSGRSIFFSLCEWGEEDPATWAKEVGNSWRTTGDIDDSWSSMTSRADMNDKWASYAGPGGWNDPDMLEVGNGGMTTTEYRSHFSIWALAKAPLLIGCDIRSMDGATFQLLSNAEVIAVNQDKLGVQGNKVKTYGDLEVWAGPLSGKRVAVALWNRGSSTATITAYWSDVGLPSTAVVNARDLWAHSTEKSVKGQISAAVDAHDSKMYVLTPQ
Chain of Glucocorticoid receptor (Homo sapiens) (P04150 whole entry, looked up, the tested form may be a part): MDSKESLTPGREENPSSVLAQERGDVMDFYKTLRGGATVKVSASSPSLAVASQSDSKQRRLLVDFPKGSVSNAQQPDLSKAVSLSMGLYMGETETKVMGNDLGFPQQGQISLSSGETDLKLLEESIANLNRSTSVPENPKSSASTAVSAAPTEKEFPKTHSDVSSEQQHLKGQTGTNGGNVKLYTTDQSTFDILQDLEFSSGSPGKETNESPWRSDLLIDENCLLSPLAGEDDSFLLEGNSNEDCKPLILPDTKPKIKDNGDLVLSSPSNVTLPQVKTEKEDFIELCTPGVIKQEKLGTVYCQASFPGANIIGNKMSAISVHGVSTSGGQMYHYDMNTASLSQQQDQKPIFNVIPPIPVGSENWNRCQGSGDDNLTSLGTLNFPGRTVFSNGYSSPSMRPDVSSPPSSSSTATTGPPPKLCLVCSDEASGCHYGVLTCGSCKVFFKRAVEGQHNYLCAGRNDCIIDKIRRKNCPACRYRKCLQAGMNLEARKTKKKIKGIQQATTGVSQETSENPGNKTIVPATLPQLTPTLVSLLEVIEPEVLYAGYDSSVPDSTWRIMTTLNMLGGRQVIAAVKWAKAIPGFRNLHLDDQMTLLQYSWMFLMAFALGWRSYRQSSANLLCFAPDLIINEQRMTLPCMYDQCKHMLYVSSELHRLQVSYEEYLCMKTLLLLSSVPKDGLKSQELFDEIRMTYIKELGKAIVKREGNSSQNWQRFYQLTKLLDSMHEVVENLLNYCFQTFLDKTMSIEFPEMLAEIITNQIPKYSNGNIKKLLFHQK
Chain of 3',5'-cyclic-AMP phosphodiesterase 4B (Homo sapiens) (Q07343 whole entry, looked up): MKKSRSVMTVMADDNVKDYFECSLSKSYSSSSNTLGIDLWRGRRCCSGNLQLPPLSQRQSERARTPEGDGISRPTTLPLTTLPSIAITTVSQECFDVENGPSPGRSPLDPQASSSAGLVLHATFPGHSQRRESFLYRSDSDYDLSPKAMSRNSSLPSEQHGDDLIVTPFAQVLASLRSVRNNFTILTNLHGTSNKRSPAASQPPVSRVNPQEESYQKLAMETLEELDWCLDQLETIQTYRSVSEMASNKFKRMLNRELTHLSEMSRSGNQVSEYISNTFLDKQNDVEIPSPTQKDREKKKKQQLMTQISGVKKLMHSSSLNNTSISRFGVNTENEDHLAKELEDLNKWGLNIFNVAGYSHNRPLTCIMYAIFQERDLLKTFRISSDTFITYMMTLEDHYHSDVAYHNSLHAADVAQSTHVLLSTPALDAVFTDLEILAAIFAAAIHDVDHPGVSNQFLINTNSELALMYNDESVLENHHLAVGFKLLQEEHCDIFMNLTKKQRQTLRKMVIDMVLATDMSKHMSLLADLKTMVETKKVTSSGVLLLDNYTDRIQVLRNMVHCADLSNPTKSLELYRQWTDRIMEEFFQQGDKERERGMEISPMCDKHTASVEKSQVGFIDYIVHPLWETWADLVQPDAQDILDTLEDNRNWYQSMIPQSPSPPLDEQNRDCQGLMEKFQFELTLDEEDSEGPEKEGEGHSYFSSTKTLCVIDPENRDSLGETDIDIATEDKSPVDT
Chain of Guanine nucleotide-binding protein G(i) subunit alpha-1 (Homo sapiens) (P63096 whole entry, looked up): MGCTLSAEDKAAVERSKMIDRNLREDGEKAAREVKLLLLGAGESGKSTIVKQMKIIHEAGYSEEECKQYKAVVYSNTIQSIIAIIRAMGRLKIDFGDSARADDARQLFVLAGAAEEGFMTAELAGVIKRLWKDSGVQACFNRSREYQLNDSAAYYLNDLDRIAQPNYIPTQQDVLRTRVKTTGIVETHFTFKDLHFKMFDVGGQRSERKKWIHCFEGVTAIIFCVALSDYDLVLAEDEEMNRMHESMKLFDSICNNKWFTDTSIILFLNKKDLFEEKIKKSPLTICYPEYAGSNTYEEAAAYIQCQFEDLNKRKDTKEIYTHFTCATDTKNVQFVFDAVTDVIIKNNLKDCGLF
Chain of Muscarinic acetylcholine receptor M1 (Rattus norvegicus) (P08482 whole entry, looked up): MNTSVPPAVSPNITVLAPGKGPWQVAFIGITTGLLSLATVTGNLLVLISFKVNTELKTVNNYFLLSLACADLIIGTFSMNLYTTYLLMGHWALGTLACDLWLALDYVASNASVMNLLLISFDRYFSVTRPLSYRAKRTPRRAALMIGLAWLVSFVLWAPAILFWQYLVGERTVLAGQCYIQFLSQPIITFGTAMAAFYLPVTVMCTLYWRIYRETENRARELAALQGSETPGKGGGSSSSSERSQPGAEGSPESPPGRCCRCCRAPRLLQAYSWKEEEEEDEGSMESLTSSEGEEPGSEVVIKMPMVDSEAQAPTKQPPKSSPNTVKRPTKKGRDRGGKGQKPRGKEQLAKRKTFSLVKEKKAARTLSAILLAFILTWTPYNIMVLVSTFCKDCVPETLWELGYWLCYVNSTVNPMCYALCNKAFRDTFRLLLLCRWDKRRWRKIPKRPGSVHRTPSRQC

CC(C)(O)[C@H]1[C@H]2OC(=O)[C@@H]1[C@]1(O)C[C@H]3O[C@]34C(=O)O[C@H]2[C@]14C (tested in a mixture with another compound)
inactive: activity change, negative = inhibition [1] 5.02% [at 38 µM] | activity change, negative = inhibition [2] -0.245% [at 38 µM] | outcome [3] | Potency [4] > 46 µM | Potency [5] > 46 µM | outcome [6] | outcome [7] | Potency [8] | Potency [9] | Potency [10] | outcome [11] | outcome [12] | outcome [13] | outcome [14] | outcome [15]

CNCCc1nc(N)n[nH]1
inactive: activity change, negative = inhibition [1] 16.9% | activity change, negative = inhibition [2] -10.7% | outcome [3] | Potency [4] > 20.6 µM | activation [16] 12.1%

Oc1ccc2c3c1O[C@@H]1[C@@H](O)CC[C@]4(O)[C@H](C2)N(CC2CCC2)CC[C@@]314
inactive: activity change, negative = inhibition [1] 2.34% [at 38 µM] | activity change, negative = inhibition [2] 2.45% [at 38 µM] | outcome [3] | Potency [4] > 46 µM | Potency [5] > 46 µM | outcome [6] | outcome [7] | Potency [8] | Potency [17] | Potency [9] | Potency [10] | outcome [11] | outcome [12] | outcome [13] | outcome [14] | outcome [15]

CC(C)[C@H]1C(=O)N2CCC[C@H]2[C@]2(O)O[C@](NC(=O)[C@@H]3C=C4c5cccc6[nH]cc(c56)C[C@H]4N(C)C3)(C(C)C)C(=O)N12
inactive: activity change, negative = inhibition [1] -19% | outcome [3] | Potency [4] > 20.6 µM

CC1CCC(C(C)C)C(OP(N)(=O)c2ccccc2)C1 (centres undefined)
inactive: activity change, negative = inhibition [1] -1.85% | activity change, negative = inhibition [2] 16.1% | outcome [3] | Potency [4] > 20.6 µM | activation [16] -7.02%

CC[C@H](CO)NC(=O)[C@@H]1C=C2c3cccc4[nH]cc(c34)C[C@@H]2N(C)C1
inactive: activity change, negative = inhibition [1] 2.51% [at 38 µM] | activity change, negative = inhibition [2] -0.886% [at 38 µM] | outcome [3] | Potency [4] > 46 µM | Potency [5] > 46 µM | outcome [6] | outcome [7] | Potency [10] | outcome [11] | outcome [12] | outcome [13] | outcome [14]

O=C(CN1CCN(CCO)CC1)Nc1ccc(Cl)cc1C(=O)c1ccccc1
inactive: activity change, negative = inhibition [1] 3.2% | activity change, negative = inhibition [2] 5.95% | outcome [3] | Potency [4] > 20.6 µM | activation [16] 0.98%

COC(=O)C(O)(c1ccc(NC(=O)c2ccco2)c(OC)c1)C(F)(F)F (centres undefined)
inactive: activity change, negative = inhibition [1] -12.5% | activity change, negative = inhibition [2] 4.31% | Potency [4] > 20.6 µM
